# Measured values taken from PubChem BioAssay (NCI).
# Compounds without any hit were thinned out: in the full panel of roughly 83,000, 20% have a hit.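 A percent growth of 40 corresponds to 60% growth inhibition; 0 means no net growth; -100 means all cells died. Active threshold: below 10.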 Values without a mark were called inactive. Activity calls are given as the source filed them.
# Tests used:
# Test in all cases: NCI-60 one-dose screen, 48 h (100 = growth as untreated, 0 = no growth, -100 = all killed)
# Details in all cases: 10 µM unless noted
# [1] = tested on: SR leukemia
# [2] = tested on: RPMI-8226 leukemia
# [3] = tested on: OVCAR-8 ovarian
# [4] = tested on: OVCAR-5 ovarian
# [5] = tested on: OVCAR-4 ovarian
# [6] = tested on: SK-OV-3 ovarian
# [7] = tested on: IGROV1 ovarian
# [8] = tested on: OVCAR-3 ovarian
# [9] = tested on: HS 578T breast
# [10] = tested on: NCI/ADR-RES ovarian
Structure (SMILES),growth [1],growth [2],growth [3],growth [4],growth [5],growth [6],growth [7],growth [8],growth [9],growth [10]
O=C(Nc1ccc(Cl)cn1)C1(c2ccccc2)CCCCC1,-14.5% (active),93%,113%,102%,91.6%,117%,534%,118%,107%,125%
O=Nc1c(-c2c(O)[nH]c3cc(Br)ccc23)[nH]c2ccccc12,-40.5% (active),-5.99% (active),-17.4% (active),-72.9% (active),7.53% (active),-77.8% (active),-44.5% (active),-64.9% (active),-49.7% (active),-76.7% (active)
COc1ccc(-c2nnc(SCC(=O)Nc3ccc(C(=O)/C=C/c4cc(OC)c(OC)c(OC)c4)cc3)n2-c2ccccc2)cc1OC,75% [100 µM],16.7% [100 µM],15.9% [100 µM],19.2% [100 µM],-49% [100 µM] (active),-54.7% [100 µM] (active),-36.1% [100 µM] (active),-37% [100 µM] (active),4.23% [100 µM] (active),46% [100 µM]
Cn1cnc2nc[nH]c2c1=S,89.6%,101%,105%,94.8%,108%,105%,113%,115%,102%,101%
Cc1nnc(/N=C2\NC(=O)/C(=C/C=C/c3ccccc3)S2)s1,34.8%,44.8%,49.5%,88.3%,48.5%,58.3%,51.8%,38.5%,71.7%,44.8%
CCCCCCCCCCCCOC(=O)/C=C\C(=O)NC(N)=O,3.65% (active),4% (active),70.6%,108%,86%,97.8%,73%,92.4%,86%,88.4%
CCOC(=O)C1C(=O)C(=O)N(C(C)C)C1C(=O)OCC (stereo unspecified),108%,106%,91.4%,92.9%,106%,109%,110%,108%,96.5%,106%
O=C(O)c1ccc(Br)nc1,95.9%,98.7%,98.3%,86.1%,98.6%,92.3%,107%,102%,102%,102%
CCCCCCCCCCCCCCCCNC(=S)N/N=C/c1ccc(OC)cc1,106%,93.2%,92.1%,105%,113%,114%,106%,110%,107%,101%
Nc1ncn([C@@H]2O[C@H](CO)[C@@H](O)C2(F)F)c(=O)n1,15%,39.2%,49.8%,87%,94.9%,71.1%,56.8%,70.6%,90.4%,42.1%
CC(=O)N1CCN(CCNC(=O)n2cc(-c3ccncc3)c(-c3ccc(O)c(Cl)c3)n2)CC1,85%,102%,106%,114%,127%,104%,127%,112%,139%,107%
COc1ccc2nc3cc(Cl)ccc3c(NCCCNC(C)=O)c2c1,21%,37.2%,26.8%,39.1%,49.2%,49.7%,36.2%,45.8%,60.4%,41.4%
Cc1ccccc1-n1c(C)nc2cc(NC(=O)c3ccc(Cl)cc3)ccc2c1=O,73.7%,44.6%,84%,75.9%,30.1%,83.2%,78.6%,58.9%,82.1%,82.4%
CCCCCCNC(=O)Oc1ccc(/C(=C(/C)Cc2ccc(OC)cc2)c2ccc(OCCN(C)C)cc2)cc1,-22.5% (active),28.8%,69.9%,90.3%,76.8%,83.4%,74.4%,81.3%,45.9%,78.3%
Clc1ccc(N/N=C/c2ccccn2)nc1,6.32% (active),26.3%,18.1%,30.3%,6.01% (active),27.2%,11.2%,22.3%,60.1%,-1.35% (active)
COc1ccc(C(=O)NCCNc2nccc(-c3c(-c4ccc(F)cc4)nc4sccn34)n2)cc1,44.1%,40.5%,49.4%,62.4%,80.5%,70.6%,31%,80.7%,28.7%,62.3%
O=C(CCCC(=O)Nc1ccc(Cn2nnc3cc(Cl)c(Cl)cc32)cc1)Nc1ccc(CN2N=NC3C=C(Cl)C(Cl)=CC32)cc1 (stereo unspecified),79.2%,64.4%,76.3%,95.8%,65.6%,86.3%,81.1%,87.7%,91.5%,83.1%
N#Cc1c2cccnc2c2nnc3cc(Cl)c(Cl)cc3n12,5.53% (active),35.3%,-19.5% (active),89.3%,-4.97% (active),90%,10.6%,-9.66% (active),-56.8% (active),-5.61% (active)
COc1cc(NC(C)CCCN)c2nc(C)ccc2c1OC (stereo unspecified),17.7%,69.1%,119%,95.6%,94.6%,107%,103%,64.1%,105%,101%
CCC(C)(C)c1ccc(OCCCCCCN2CCNCC2)cc1,-2.78% (active),-16.4% (active),75.2%,91.6%,70%,101%,87.3%,69.4%,64.2%,76.4%
COc1ccc2c(c1)cn1c3ccc(O)cc3[nH]c(=O)c21,3.4% (active),-20.2% (active),15%,18.7%,28.6%,11.3%,13.2%,-21.9% (active),-22.9% (active),1.78% (active)
CCCNC(=O)Oc1ccc(/C(=C(/C)Cc2ccc(OC)cc2)c2ccc(OCCN3CCCCC3)cc2)cc1,3.39% (active),77.5%,91.1%,94.9%,87.3%,90.2%,98.4%,88.6%,71.7%,84.4%
COc1ccc(CN2C(=O)/C(=C\C(=O)c3ccc(OCCN4CCCC4)cc3)c3ccccc32)cc1,-14.2% (active),-4.7% (active),86.5%,77.6%,60.4%,101%,81.4%,49.6%,84.2%,85.8%
Oc1ccc(Br)cc1/C=N/NC(=S)NC12CC3CC(CC(C3)C1)C2,-7.5% (active),-21.3% (active),-31.3% (active),46.9%,36.9%,39.7%,5.57% (active),-26.5% (active),–,-3.63% (active)
C=CCNCCC#N,89.7%,101%,96.8%,108%,106%,103%,108%,114%,–,117%
Oc1ccc([S+](c2ccc(O)cc2)c2ccc(O)cc2)cc1,89.1%,96%,94.3%,101%,107%,106%,110%,114%,–,112%
CNc1ccc(Nc2ccc(S(=O)(=O)O)cc2)c2c1C(=O)c1ccccc1C2=O,99.7%,107%,101%,98.7%,109%,117%,105%,121%,–,108%
